In PubChem BioAssay one finds composite z-score and z-score data, which are given here for 26 compounds.

The source made the active and inactive calls. Unless noted, no rule for the calls is given here.

Experiment [1] concerns XIP peptide (Xip251-270) binding. Put plainly: small-molecule binders of XIP peptide, primary screen, biochemical, small-molecule microarray, fluorescence 635/667 nm, 0.1 µg/mL protein (AID 1182). As to conditions: fluorescent protein binding, 635 nm, higher = more signal, called active from +8 up or from −8 down.
Experiment [2] has as its system XIP peptide (Xip251-270). Put plainly: small-molecule binders of XIP peptide, primary screen, biochemical, small-molecule microarray, fluorescence 635/667 nm, 0.5 µg/mL protein (AID 1183). As to conditions: small-molecule microarray binding, fluorescence 635 nm; higher = more signal.
Experiment [3] can be described thus: Plasmodium falciparum growth inhibition, primary screen, strain 3D7, DAPI fluorescence, 100 nL (AID 1184).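 Also: parasites grown inside human red blood cells in medium with human serum.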 As to conditions: P. falciparum 3D7 growth, 3 d, higher = more signal.
Experiment [4] addresses Homeobox protein Hox-A13 (Mus musculus) (UniProt Q62424). Briefly: inhibitors of HoxA13-DNA binding, primary screen, biochemical, fluorescence polarization, labeled oligonucleotide (AID 1185). As to conditions: 15 min, higher = more signal, called active from +8 up or from −8 down.
Experiment [5] can be described thus: inhibitors of hydroxyurea-induced Chk1 phosphorylation, primary screen, imaging, HeLa, phospho-Chk1 antibody, percent positive cells (AID 1186). The note with it: hydroxyurea-induced phospho-Chk1 immunofluorescence imaging, higher = more signal.
The nature of experiment [6]: inhibitors of hydroxyurea-induced Chk1 phosphorylation, primary screen, imaging, HeLa, phospho-Chk1 nuclear intensity (AID 1187). As to conditions: hydroxyurea-induced phospho-Chk1 immunofluorescence imaging, higher = more signal.

Chain of Homeobox protein Hox-A13 (Mus musculus) (Q62424 whole entry, looked up): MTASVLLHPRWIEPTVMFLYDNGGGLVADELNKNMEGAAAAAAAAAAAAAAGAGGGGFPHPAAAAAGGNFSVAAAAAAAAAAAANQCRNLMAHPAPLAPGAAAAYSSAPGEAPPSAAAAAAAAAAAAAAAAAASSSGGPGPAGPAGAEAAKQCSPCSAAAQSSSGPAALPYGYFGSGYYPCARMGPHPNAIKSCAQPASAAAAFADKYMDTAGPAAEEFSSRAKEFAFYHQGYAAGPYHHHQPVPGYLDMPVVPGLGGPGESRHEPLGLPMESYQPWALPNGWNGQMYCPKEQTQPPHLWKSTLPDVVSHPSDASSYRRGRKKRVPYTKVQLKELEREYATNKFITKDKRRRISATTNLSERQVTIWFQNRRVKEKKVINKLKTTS

Take `CC(C)C[C@H]1NC(=O)C([C@@H](C)OCc2ccccc2)NC(=O)[C@@]23C(=O)N[C@@H](Cc4ccccc4)C2[C@H](C)[C@@]2(C)O[C@H]2C3/C=C/C/C=C\CNC1=O` (stereo partly specified): the composite z-score is 0.304 (inactive) in experiment [1] and 0.22 in experiment [2]. For the same compound, the z-score is -2.23 in experiment [3], -6.86 (inactive) in experiment [4], -0.762 (inactive) in experiment [5] and -0.732 (inactive) in experiment [6].

In the case of `O=C1O[C@H](c2ccccc2)[C@H](c2ccccc2)N2[C@H]1[C@@H](C(=O)N1CCN(c3ncccn3)CC1)[C@]1(C(=O)Nc3ccc(C#CCCO)cc31)[C@H]2c1ccc(O)cc1`, the composite z-score in experiment [1] is -0.224 (inactive); in experiment [2], 0.726. Moreover, the z-score in experiment [3] is -0.707; in experiment [4], -2.81 (inactive); in experiment [5], -0.114 (inactive); in experiment [6] it was -0.212 (inactive).

On to `C=C(COC)C(=O)CC[C@@H](OC(C)=O)c1ccccc1OCCO`, for which the values for the composite z-score in experiment [1] and in experiment [2] were 0.0063 (inactive) and 0.522, respectively. Moreover, the z-score in experiment [3] was -2.06; in experiment [4] it was -5.01 (inactive); in experiment [5], 0.374 (inactive); in experiment [6], 0.77 (inactive).

Consider `C=C(CCCC)/C(=C/C[C@@H](OC(C)=O)c1ccc(CO)o1)c1cnc2ccccc2c1`, for which the composite z-score in experiment [1] is 0.714 (inactive); in experiment [2] it was 0.811. Further, the z-score in experiment [3] is -1.38; in experiment [4] it was -4.99 (inactive); in experiment [5], 0.196 (inactive); in experiment [6], -0.109 (inactive).

For the compound `COCCCNC(=O)[C@@H]1c2ccccc2C(=O)N(Cc2ccc(OC(F)(F)F)cc2)[C@H]1c1ccc(CO)cc1`, the figures for the composite z-score in experiment [1] and in experiment [2] were 0.16 (inactive) and 0.314, respectively. Also, the z-score was 0.0414 in experiment [3], -3.51 (inactive) in experiment [4], -0.163 (inactive) in experiment [5] and -0.368 (inactive) in experiment [6].

Turning to `Cc1ccc(S[C@]2(C(=O)NCCCN(C)C)CC(=O)N(Cc3ccccc3C(F)(F)F)[C@@H]2c2ccc(CO)cc2I)cc1`, the composite z-score in experiment [1] is 0.223 (inactive); in experiment [2] it was 0.82. Besides, the z-score in experiment [3] is 0.306; in experiment [4] it was -2.71 (inactive); in experiment [5], 0.0909 (inactive); in experiment [6], 0.675 (inactive).

In the case of `COCCOC(=O)N1C(=O)[C@@]2(c3cc(C#CCC(C(=O)OC)C(=O)OC)ccc31)[C@H](C(=O)Nc1nc3ccccc3s1)[C@H]1C(=O)O[C@H](c3ccccc3)[C@H](c3ccccc3)N1[C@@H]2c1ccc(OCCO)cc1`, the values for the composite z-score in experiment [1] and in experiment [2] were 1.7 (inactive) and 0.768, respectively. The z-score is -1.85 in experiment [3], 1.46 (inactive) in experiment [4], -0.0393 (inactive) in experiment [5] and 0.611 (inactive) in experiment [6].

For `O=C1C[C@]2(c3ccc([N+](=O)[O-])cc3)C(=O)N(C3CC3)c3cc(CO)ccc3[C@H]2N1C1CCCCC1`, the results for the composite z-score in experiment [1] and in experiment [2] were -0.217 (inactive) and 0.205, respectively. For the same compound, the z-score was 1.47 in experiment [3], -1.16 (inactive) in experiment [4], -0.214 (inactive) in experiment [5] and -0.771 (inactive) in experiment [6].

For `NC(=O)NCC#Cc1ccc2c(c1)[C@]1(C(=O)N2)[C@H](c2ccc(OCCO)cc2)N2[C@H](c3ccccc3)[C@H](c3ccccc3)OC(=O)[C@H]2[C@@H]1C(=O)NC[C@H](O)c1ccccc1`, the composite z-score in experiment [1] is -0.133 (inactive); in experiment [2], 0.594. The z-score in experiment [3] is -0.833; in experiment [4], -3.2 (inactive); in experiment [5], -0.261 (inactive); in experiment [6], -0.572 (inactive).

With `COC(=O)[C@@]1(Cc2ccc(F)cc2)[C@H]2c3cc(C(=O)N(C)C)n(C)c3C[C@H]2CN1C(=O)c1ccccc1`, the composite z-score in experiment [1] is -0.0622 (inactive); in experiment [2], -0.153. Besides, the z-score was 0.386 in experiment [3], -7.29 (inactive) in experiment [4], 0.707 (inactive) in experiment [5] and 0.633 (inactive) in experiment [6].

In the case of `CN1C(=O)C2C(C1=O)C1C=C(CCCO)C2C(C2CC2)N1Cc1cccc(OC(F)(F)F)c1` (stereo unspecified), the results for the composite z-score in experiment [1] and in experiment [2] were 0.0292 (inactive) and 0.9, respectively. The z-score in experiment [3] was -1.06; in experiment [4] it was -7.06 (inactive); in experiment [5], 0.0426 (inactive); in experiment [6] it was -0.0667 (inactive).

Turning to `CC(C)(C)N1CC=CC23O[C@@H]4/C=C\CCCOC(=O)C4[C@H]2C(=O)N(CCCO)[C@@H]3C1=O` (stereo partly specified), the composite z-score in experiment [1] is -0.12 (inactive); in experiment [2], -0.774. The z-score was 0.426 in experiment [3], -5.57 (inactive) in experiment [4], -0.0351 (inactive) in experiment [5] and 0.0939 (inactive) in experiment [6].

With `C=C(C)[C@@H]1CC=C(C(O)C2C=CC3C(=O)N(C)C(=O)C3N2Nc2ccc([N+](=O)[O-])cc2[N+](=O)[O-])CC1` (stereo partly specified), the composite z-score is -0.0868 (inactive) in experiment [1] and 0.641 in experiment [2]. Also, the z-score in experiment [3] was 0.481; in experiment [4], -4.28 (inactive); in experiment [5], 0.385 (inactive); in experiment [6], 0.279 (inactive).

With `O=C1OCCC=C[C@H]2OC34C=CCN(c5ccc6ccccc6c5)C(=O)[C@H]3N(CCO)C(=O)[C@@H]4C12` (stereo partly specified), the composite z-score in experiment [1] is 0.263 (inactive); in experiment [2], 0.569. Also, the z-score is -0.022 in experiment [3], -5.62 (inactive) in experiment [4], 0.8 (inactive) in experiment [5] and 0.163 (inactive) in experiment [6].

On to `CN(C)CCCCNC(=O)[C@H]1C[C@H]2C(=O)NCC(=O)N2[C@H]1c1ccc(O)cc1`, for which the composite z-score was 0.372 (inactive) in experiment [1] and 0.815 in experiment [2]. The z-score is 0.185 in experiment [3], -4.67 (inactive) in experiment [4], -0.15 (inactive) in experiment [5] and -0.186 (inactive) in experiment [6].

With `C=CCC(OC(C)=O)[C@@H]1[C@@H](N(Cc2cccc3ccccc23)C(=O)Cc2ccc(OC)cc2)c2cc(OCCCO)ccc2N1C(=O)c1ccc2ccccc2c1` (stereo partly specified), the composite z-score was -0.129 (inactive) in experiment [1] and 0.174 in experiment [2]. In addition, the z-score in experiment [3] is -2.64; in experiment [4] it was -2.33 (inactive); in experiment [5], -0.325 (inactive); in experiment [6], -0.0189 (inactive).

Regarding `COC(=O)[C@H](Cc1ccc(O)cc1)N[C@@H](/C=C/C1CC1)[C@H](O)Cc1ccccc1`, the composite z-score in experiment [1] was -0.364 (inactive); in experiment [2], -0.0324. Also, the z-score in experiment [3] was 1.55; in experiment [4] it was -5.14 (inactive); in experiment [5] it was 0.412 (inactive); in experiment [6], 0.0577 (inactive).

With `CN1C(=O)C2C(C3CC3)C=C3CN(Cc4cccc(Cl)c4)[C@@H]([C@@H](O)Cc4ccccc4)C3C2C1=O` (stereo partly specified), the composite z-score is 0.163 (inactive) in experiment [1] and 0.74 in experiment [2]. Also, the z-score was -0.185 in experiment [3], -4.6 (inactive) in experiment [4], -1.34 (inactive) in experiment [5] and -2.37 (inactive) in experiment [6].

Regarding `Cc1ccc(S[C@]2(C(=O)NCc3ccccc3)CC(=O)N(Cc3ccccc3C(F)(F)F)[C@@H]2c2ccc(CO)cc2)cc1`, the composite z-score in experiment [1] is 0.903 (inactive); in experiment [2], 0.599. Further, the z-score is 0.78 in experiment [3], 0.0133 (inactive) in experiment [4], -0.51 (inactive) in experiment [5] and -0.393 (inactive) in experiment [6].

As for `COc1ccc([Si](C)(C)[C@@H]2[C@@H](CC(=O)N(CCO)Cc3ccccc3)O[C@]3(C(=O)N(Cc4ccc(I)cc4)c4ccccc43)[C@H]2C)cc1`, the figures for the composite z-score in experiment [1] and in experiment [2] were 1.59 (inactive) and 0.256, respectively. Moreover, the z-score in experiment [3] is -2.2; in experiment [4], -2.17 (inactive); in experiment [5] it was -0.168 (inactive); in experiment [6], -0.299 (inactive).

`CC(C)=C1C(=O)C(c2ccccc2)=C2CN3C(=O)N(CCc4ccccc4)C(=O)[C@]3(C)[C@H]21`: the composite z-score was 0.254 (inactive) in experiment [1] and 0.295 in experiment [2]. Besides, the z-score is 0.127 in experiment [3], -3.12 (inactive) in experiment [4], -0.0061 (inactive) in experiment [5] and 0.467 (inactive) in experiment [6].

As for `CCOC(=O)C1=CC[C@@H](c2ccc(OC)cc2)N(S(=O)(=O)c2ccc(C)cc2)[C@H]1c1ccc(C)cc1`, the composite z-score in experiment [1] is 0.3 (inactive); in experiment [2], 0.44. Further, the z-score in experiment [3] was 0.869; in experiment [4] it was -0.57 (inactive); in experiment [5], -0.0113 (inactive); in experiment [6], -0.5 (inactive).

For `CC[C@@H]1C=C(C(=O)O)[C@H](c2ccc(OC)cc2)N1S(=O)(=O)c1ccc(C)cc1`, the composite z-score in experiment [1] is 1.98 (inactive); in experiment [2], 0.129. Moreover, the z-score is 2.03 in experiment [3], -2.62 (inactive) in experiment [4], -0.745 (inactive) in experiment [5] and -1.26 (inactive) in experiment [6].

Take `COc1ccc([Si](C)(C)[C@@H]2[C@@H](CC(=O)N(CCO)Cc3ccccc3)O[C@]3(C(=O)N(Cc4ccc(N5C(=O)c6cccc7cccc5c67)cc4)c4ccccc43)[C@H]2C)cc1`: the values for the composite z-score in experiment [1] and in experiment [2] were 1.28 (inactive) and 0.577, respectively. The z-score is -1.17 in experiment [3], -1.19 (inactive) in experiment [4], 0.398 (inactive) in experiment [5] and -0.601 (inactive) in experiment [6].

Regarding `CCCC[C@H]1C[C@@H]1[C@@H]1N(C(C)=O)[C@H](c2cccc(OC)c2)CC12CC2`, the composite z-score in experiment [1] was -0.233 (inactive); in experiment [2], -1.04. Further, the z-score was -0.313 in experiment [3], -3.27 (inactive) in experiment [4], 0.368 (inactive) in experiment [5] and 0.638 (inactive) in experiment [6].

On to `C[C@]1(C(=O)O)c2ccccc2C(=O)N(Cc2cc(F)cc(C(F)(F)F)c2)[C@H]1c1ccc(CO)cc1`, for which the composite z-score in experiment [1] is 0.342 (inactive); in experiment [2], 0.778. Also, the z-score in experiment [3] is 0.832; in experiment [4] it was -1.83 (inactive); in experiment [5], 0.117 (inactive); in experiment [6], 0.239 (inactive).
